# High-throughput results: PubChem, National Center for Advancing Translational Sciences (NCATS)
# Pf Dd2 growth: qHTS Primary assay for Inhibitors of Plasmodium falciparum Dd2 growth in vitro | hit rate 4.3% among 120,000 | P. falciparum Dd2 growth, SYBR Green, 72 h | Potency, µM (doses to about 28.9 µM), for inactives: at the top dose activity, negative = inhibition, hits mostly inhibitors; active = well fitted inhibition curve with a large enough effect;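 note: plate controls were DMSO vehicle for no effect and reference drug for full effect; nearly all actives have a fitted effect of over 65% in size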
#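 Readout: SYBR Green fluorescence, 485 nm excitation, 535 nm emission, after ~16 h lysis at 37C. Before that, Dd2-infected red cells (2.5% hematocrit) grew 72 h with compound, 29 uM top final concentration.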
# Active calls of the source: *; i = inactive; [ ] = dose if it differs, or a comment. This is one part of a sample in which hits are shown more often than they occur. Potency is the fitted concentration of half-maximal effect.
SMILES,Pf Dd2 growth
Cc1ccccc1Nc1c(-c2ccc(Br)cc2O)nc2sccn12,2.5µM*
Cc1noc(C)c1-c1cc2cc(CO)oc2c(-c2ccc(F)c(Cl)c2)n1,i
COc1ccccc1C(=O)NCc1nnc2cc(-c3nc(C)no3)ccn12,-13%
COCCN1C(=O)c2ccccc2C(C(=O)Nc2cccc(C)n2)C12CCCCC2 (stereo not given),i
Cc1ccc(Nc2c(-c3ccccn3)nc3ccc(Br)cn23)cc1,-4%
CC(C)c1ccc2c(c1)NC(c1ccncc1)=NC(c1cccs1)=N2,1%
COc1c(F)ccc(C(=O)N2CCC3(CCCNC3)C2)c1F (stereo not given),3%
CCc1nc(-c2c3n(c(=O)n(CC(=O)Nc4cc(C)cc(C)c4)c2=O)CCCC3)no1,-22%
COc1cccc(CN2CCC3(CC2)COc2ccccc2C(=O)N3)c1,i
CC(O)c1cc2n(n1)CCN(C(=O)CN1CCCN(C)CC1)C2 (stereo not given),-1%
CN1CC(=O)N(c2ccccc2F)Cc2c1ncnc2N1CCCCC1,-10%
O=[S+]([O-])(c1ccccc1)N1CCCC2(CC(c3cccnc3)=NO2)C1 (stereo not given),0%
COc1ccc(CCC(=O)N2CCCN(C)c3ccccc32)cc1,-15%
CC1(C)[C@H](Cc2cc(CN3CCN(c4ccccc4)CC3)on2)C[C@@H]1NCC1CC1,i
COc1cc(F)ccc1-c1nc(-c2c(C)noc2C)cc2c1cc(C)n2C,-2%[44.1 µM]
CC(C)CCN1CCC(N2CCN(C(=O)c3cc(F)ccc3F)CC2)C1=O (stereo not given),-12%
Cc1noc(-c2cn(C3CCN(C(=O)c4ccc(C)s4)CC3)nn2)n1,i
Cc1cc2nc3n(c(=O)c2n1CC(=O)Nc1ccccc1F)CCCCC3,-24%
Cc1ccc(OCc2nc(C3CN(C(=O)c4ccc(Cn5nc(C)cc5C)o4)C3)no2)cc1,i
COc1ccc(-c2noc([C@@H]3C[C@H](NCc4ccc(F)cc4)CN3C)n2)cc1,-14%[44.1 µM]
N#Cc1ccc(CN2CCCCCCNC(=O)[C@@H]3C[C@@H](C(=O)N4CCc5ccccc5C4)C[C@@H]32)cc1,2.8µM*
O=C1NCN(Cc2ccc(Cl)cc2)C12CCN(Cc1ccsc1)CC2,8.9µM*
CN1CCC(C(=O)N2Cc3ccccc3CC3(CCCCN3Cc3ccncc3)C2)CC1 (stereo not given),8.9µM*
COc1ccc(/C=C/c2nc(C#N)c(NCc3ccc(C)cc3)o2)cc1OC,-20%
CCC(=O)N1CCOc2ccc(CN3CCCCC3)cc2C1,3%
SMILES,Pf Dd2 growth
Cc1ccc(NC(=O)CC2Nc3cc(C)c(C)cc3NC2=O)c(C)c1 (stereo not given),3.2µM*
COc1ccc(F)cc1S(=O)(=O)N1CCCC(Cn2c(C3CC3)nc3cccnc32)C1 (stereo not given),i
COc1ccc2cc(C3CN(C(=O)c4cccc(CO)c4)CCO3)ccc2c1 (stereo not given),-11%
COc1ccc(Cn2c(SCc3ccc(C(=O)NCCc4ccccc4)cc3)nc3cccnc32)cc1,13µM*
COc1ccc(-c2noc([C@@H]3C[C@H](NC(=O)COCC(=O)O)CN3C)n2)cc1,-18%[44.1 µM]
COCCn1c(SCC(=O)c2c[nH]c3ccccc23)nc2cc(C(=O)NC(C)C)ccc2c1=O,-16%
Cc1nc(CN2CC3(CCN(C)C3)c3cc(C(=O)NCc4cccs4)ccc32)cs1 (stereo not given),-3%[44.1 µM]
FC(F)(F)c1cccc(Nc2ncc(-c3cccnc3)c3c2OCC3)c1,8.9µM*
CCc1ccc(S(=O)(=O)c2c(C(=O)c3ccc(C)c(C)c3)cnc3ccccc23)cc1,4µM*
CCN1CCN(c2oc(-c3ccc(COc4ccccc4C)o3)nc2C#N)CC1,-14%
Cc1ccc(C(=O)N2CCC3(CC2)CC(N(Cc2ccccc2)C2CC2)CCO3)cc1 (stereo not given),i
COc1ccc2[nH]cc(CCNC(=O)Nc3cccc(F)c3)c2c1,4%
CC(=O)Nc1ccc(S(=O)(=O)N[C@@H]2C=C[C@@H](c3c(C)nn(-c4ccc(C(C)(C)C)cc4)c3C)C2)cc1,i
CCn1cc(S(=O)(=O)c2cccc(C)c2)c(=O)c2cc(F)c(N3CCCC(C)C3)cc21 (stereo not given),77%
CCc1noc(-c2cn(C3CCN(C(=O)c4ccc(F)cc4)C3)nn2)n1 (stereo not given),i
CCC(=O)N1c2ccccc2CC1C(=O)NCCCN1CCN(c2ccc(F)cc2)CC1 (stereo not given),-13%
COc1ccc(NC(=O)CCC2CCCN(C(=O)c3csc(C(C)=O)c3)C2)cc1Cl (stereo not given),i
COCC1CN(C(C)=O)CC12CCN(C(=O)COc1cccc(C)c1)CC2 (stereo not given),i
Cn1cc(CN2C[C@H](C(=O)Nc3ccccc3)C[C@@H]2c2cccc(C(F)(F)F)c2)cn1,-21%[44.1 µM]
Cc1nc(CN2CCN(C(=O)[C@H]3CC[C@@H](N)C3)CC2)cs1,22%
